Laboratory results: PubChem BioAssay (NCATS)
Results filed as inconclusive are left out. Where a call stands in place of a potency, no number is given. Activity calls are given as the source filed them. Calls come from the whole dose curve; as a rule, active = well fitted inhibition curve with a large enough effect; inconclusive = small, poorly fitted or top-dose-only effect; inactive = flat fitted curve, though single readings scatter. *1 amine or outer side, *2 acyl side, *3 side chain or, on linkers, in order; H or OH if unused. Where a SMILES comes first, the peptide text is derived from it. Bridges are numbered along the chain shown (N, C = ends). [ ]: non-standard residue; d: D form. The star is where a group is joined. pTerphenylCO(4''-OnC5H11) = CCCCCOc1ccc(-c2ccc(-c3ccc(C(=O)*)cc3)cc2)cc1; Orn(4R-OH,5R-OH) = O=C([C@H](C[C@@H](O)[C@@H](O)N[*:3])N[*:1])[*:2]; hTyr(3S-OH,4S-OH) = N[C@H](C(=O)O)[C@H](O)[C@@H](O)c1ccc(O)cc1; Pro(3S-OH,4S-Me) = C[C@H]1CN[C@H](C(=O)O)[C@H]1O; Hyp = O=C(O)[C@@H]1C[C@@H](O)CN1

Assay: P-glycoprotein substrates identified in KB-8-5-11 adenocarcinoma cell line, qHTS therapeutic library screen (AID 1346987); note: nearly all actives have a fitted effect of over 65% in size
Conditions: KB-8-5-11 (P-gp overexpressing) viability, CellTiter-Glo, 72 h; series mostly up to 44.5 µM
In short: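 Luminescence from CellTiter-Glo, read 5 min after addition, quantified survival of KB-8-5-11 (P-gp-overexpressing) cells exposed to compounds for 72 h. AC50 was derived from concentration-response curves.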
Potency is the fitted concentration of half-maximal effect.

| SMILES | Potency |
| --- | --- |
| CN(CC1COCCO1)S(=O)(=O)Nc1ccc2ccc3ncc(-c4cnn(C)c4)cc3c(=O)c2c1 (stereo unspecified) | 14.6 µM (active) |
| COc1cc(/C=C2\CC[C@H]3COC[C@@H](c4cc(F)c(F)c(F)c4)N3C2=O)ccc1-n1cnc(C)c1 | inactive |
| COc1ccc2[nH]c(=O)c3c(c2c1)OC(C)(C)C=C3 | inactive |
| CC(=O)O[C@H]1CC[C@]2(C)[C@H]3CC[C@]4(C)Oc5oc(C)cc(=O)c5C[C@H]4[C@]3(C)CC[C@H]2C1(C)C | inactive |
| Cc1[nH]c2ccccc2c1CCNC(=O)c1cccs1 | inactive |
| O=C(/C=C/c1ccccc1O)O[C@@H]1O[C@H](CO)[C@@H](O)[C@H](O)[C@H]1O | inactive |
| COc1cc2ncc(-c3ccccc3)nc2cc1OC | 8.2 µM (active) |
| C=C[C@@]12COC(=O)C(=C)[C@@H]1[C@@H](O)[C@H](C(=C)C(=O)OC)[C@@H](O)C2 | inactive |
| C=C(C)C(=O)O[C@H]1[C@H]2C(=C)C(=O)O[C@@H]2/C=C(\CO)CC/C=C(/C=O)[C@@H]1O | inactive |
| O=C(O)CCc1nccc2c1[nH]c1ccccc12 | inactive |
| CCCCCOc1ccc(-c2ccc(-c3ccc(C(=O)N[C@H]4C[C@@H](O)[C@@H](O)NC(=O)[C@@H]5[C@@H](O)[C@@H](C)CN5C(=O)[C@H]([C@@H](C)O)NC(=O)[C@H]([C@H](O)[C@@H](O)c5ccc(O)cc5)NC(=O)[C@@H]5C[C@@H](O)CN5C(=O)[C@H]([C@@H](C)O)NC4=O)cc3)cc2)cc1 ({pTerphenylCO(4''-OnC5H11)}-[Orn(4R-OH,5R-OH)]T[Hyp][hTyr(3S-OH,4S-OH)]T[Pro(3S-OH,4S-Me)]; lactam 1-C) | inactive |
